High-throughput results: PubChem, National Center for Advancing Translational Sciences (NCATS)
Shown are actives, neighbours in structure and some others; about 2.8% of the full set was active somewhere.
Pol kappa inh-1: DNA polymerase kappa (human) inhibition. purified Pol kappa, fluorescent DNA synthesis assay, 10 min. Q9UBT6. Potency, µM (top dose mostly 107 µM), for the others: at the top dose activity, negative = inhibition, actives largely listed as inhibitors. AID 588579. 0.53% of 400,000 active; also: potency is read from the fitted curve at half-maximal effect; % is scaled to controls: 0 for no effect and ±100 for the full control effect
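Fluorescent qHTS in 1536-well format: enzyme (10 nM) and compound sat 15 min at room temperature before 50 nM substrate (final) was added. Signal taken at 0 and 10 min; no-enzyme buffer wells were negative controls.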
WRN helicase inh-1: WRN helicase (human) inhibition; Q14191; WRN helicase unwinding, fluorescent forked duplex, kinetic; Potency, µM (titrated, usually from 114 µM), for inactives: at the top dose activity change, negative = inhibition, hits mostly inhibitors; 0.46% of 360,000 active; AID 651768; also: potency is read from the fitted curve at half-maximal effect; % is scaled to controls: 0 for no effect and ±100 for the full control effect; nearly all actives have a fitted effect of over 55% in size
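Kinetic red-fluorescence monitoring (525/598 nm) tracks WRN helicase activity after 100 nM fluorophore-quencher forked duplex and 2 mM ATP are added to 20 nM enzyme pretreated 15 min at room temperature with compound.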
Pol eta inh-1: inhibitors of human DNA polymerase eta; recombinant Pol eta, fluorescent DNA replication assay; Potency, µM (titrated, usually from 114 µM), for the others: at the top dose activity change, negative = inhibition, hits mostly inhibitors; AID 588591; 1.2% of 390,000 active; Q9Y253; also: potency is read from the fitted curve at half-maximal effect; % is scaled to controls: 0 for no effect and ±100 for the full control effect
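Pol eta at 10 nM preincubated with compounds 15 min at room temperature; reaction started with fluorescent substrate (50 nM final) and read kinetically at 0 and 10 min.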
Pol iota inh: DNA polymerase iota (human) inhibition | Q9UNA4 | Pol iota fluorescent replication assay, 10 min | Potency, µM (highest dose often 115 µM), inactives show at the top dose activity, negative = inhibition, usual class: inhibitors | 1% of 390,000 active; also: potency is read from the fitted curve at half-maximal effect
Target sequence (Q9UNA4 whole entry, looked up): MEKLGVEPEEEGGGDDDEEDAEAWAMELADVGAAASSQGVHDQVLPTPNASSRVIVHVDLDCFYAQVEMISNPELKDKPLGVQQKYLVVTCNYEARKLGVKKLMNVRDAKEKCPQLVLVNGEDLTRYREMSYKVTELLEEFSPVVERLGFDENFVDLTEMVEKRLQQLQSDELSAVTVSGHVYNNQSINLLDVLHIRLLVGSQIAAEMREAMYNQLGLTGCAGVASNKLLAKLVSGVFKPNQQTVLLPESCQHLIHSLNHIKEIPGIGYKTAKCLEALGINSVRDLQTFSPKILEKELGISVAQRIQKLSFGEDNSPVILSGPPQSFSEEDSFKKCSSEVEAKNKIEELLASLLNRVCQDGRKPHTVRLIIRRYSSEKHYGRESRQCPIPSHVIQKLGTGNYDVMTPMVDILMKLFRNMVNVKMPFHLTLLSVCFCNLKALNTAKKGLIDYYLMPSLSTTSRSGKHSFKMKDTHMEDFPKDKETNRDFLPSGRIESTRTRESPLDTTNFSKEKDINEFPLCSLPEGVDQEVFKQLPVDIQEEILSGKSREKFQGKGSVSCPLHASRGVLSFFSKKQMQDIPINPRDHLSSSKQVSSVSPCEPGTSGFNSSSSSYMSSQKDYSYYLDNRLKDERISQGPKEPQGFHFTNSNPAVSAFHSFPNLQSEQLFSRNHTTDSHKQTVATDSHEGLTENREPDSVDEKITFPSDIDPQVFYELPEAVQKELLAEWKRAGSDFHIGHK
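Fluorescent replication assay read twice, at 0 min and 10 min after adding 50 nM (final) substrate. Enzyme (10 nM) and compounds were first incubated 15 min at room temperature; enzyme-free buffer wells were negative controls.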
POLB inh: blocks human DNA polymerase beta activity. P06746. Pol beta primer extension/strand displacement, fluorescence kinetic. Potency, µM (doses to about 114 µM), without a hit: top-dose activity change, negative = inhibition, usual class: inhibitors. 1.3% of 340,000 active. AID 485314; also: potency is read from the fitted curve at half-maximal effect; % is scaled to controls: 0 for no effect and ±100 for the full control effect
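Enzyme-only controls used 10 nM Pol beta; buffer lacking enzyme served as negative control. Compound preincubated 15 min, then 50 nM substrate added; 0 and 10 min reads at room temperature.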
PI5P4Ka inh: blocks human PI5P4K alpha kinase activity; P48426; PI5P4Kalpha enzyme, ADP-Glo luminescence, 60 min; active compounds read low; max response, %; 1.2% of 330,000 active; AID 652105; active = max response of -50% or lower; inconclusive = between -30% and -50%; inactive = -30% or higher; also: value at the top dose of about 77 µM; % is scaled to controls: 0 for no effect and ±100 for the full control effect
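Single end-point luminescence (ADP-Glo) quantified ADP from PI5P4Kalpha turnover; ATP 5 microM final, 1 h at RT, 0.1% CHAPS and 0.28 mM EGTA in HEPES pH 7.4.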
PGK validate: validation of Trypanosoma brucei phosphoglycerate kinase inhibitors. shares compounds with Pol kappa inh-1. Potency, µM (titrated, usually from 57.5 µM), for inactives: top-dose activity change, negative = inhibition, actives largely listed as inhibitors. TbPGK coupled GAPDH assay, Kinase-Glo luminescence. AID 686980. 79% of 500 active; also: potency is read from the fitted curve at half-maximal effect; % is scaled to controls: 0 for no effect and ±100 for the full control effect; nearly all actives have a fitted effect of over 65% in size
Pol iota confirm: Inhibitors of human DNA polymerase iota, confirmation; Pol iota primer extension, TAMRA/BHQ fluorescence; shares compounds with Pol kappa inh-1; 77% of 1,500 active; Potency, µM, hits mostly inhibitors; also: potency is read from the fitted curve at half-maximal effect
Pol kappa inh-2: confirmation of human DNA polymerase kappa inhibitors; Potency, µM, usual class: inhibitors; AID 720501; purified Pol-kappa, fluorescent strand-displacement substrate; 76% of 920 active; shares compounds with Pol eta inh-1; also: potency is read from the fitted curve at half-maximal effect
Pol eta inh-2: Pol eta (human) inhibition, cherry-pick confirmation | Pol eta primer extension, TAMRA/BHQ fluorescence, 10 min | 64% of 2,600 active | shares compounds with Pol eta inh-1 | Potency, µM, usual class: inhibitors; also: potency is read from the fitted curve at half-maximal effect
WRN helicase inh-2: WRN helicase inhibition, cherry-pick retest; shares compounds with WRN helicase inh-1; WRN helicase DNA unwinding, fluorescence kinetic; Potency, µM (series often up to 57.1 µM), inactives show at the top dose activity, negative = inhibition, actives largely listed as inhibitors; 63% of 610 active; also: potency is read from the fitted curve at half-maximal effect; nearly all actives have a fitted effect of over 65% in size
TO displacement: binds DNA, flagged in WRN inhibitor counterscreen; 10% of 610 active; thiazole orange DNA binding displacement, fluorescence; Potency, µM (highest dose often 57.1 µM), inactives show at the top dose activity change, negative = inhibition, actives largely listed as inhibitors; AID 720499; shares compounds with WRN helicase inh-1;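 also: drop in dye fluorescence marks compound binding to DNA; potency is read from the fitted curve at half-maximal effect; % is scaled to controls: 0 for no effect and ±100 for the full control effect; nearly all actives have a fitted effect of over 60% in size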
BLM helicase inh: counter-screen for WRN helicase inhibitors: human BLM helicase inhibition; shares compounds with WRN helicase inh-1; Recombinant BLM helicase DNA unwinding, red fluorescence; Potency, µM (titrated, usually from 57.1 µM), for inactives: top-dose activity change, negative = inhibition, hits mostly inhibitors; 60% of 610 active; AID 720503; also: potency is read from the fitted curve at half-maximal effect; nearly all actives have a fitted effect of over 60% in size
ADP-Glo counter: ADP-Glo luciferase interference, PI5P4K counter-screen; shares compounds with PI5P4Ka inh; ADP-Glo detection counter-screen, luciferase luminescence, no enzyme; Potency, µM (titrated, usually from 76.9 µM), inactives show top-dose activity change, negative = inhibition, actives largely listed as inhibitors; 1,100 tested, under 10 active; AID 743285
* marks the source's active call; other numbers are inactive results; ? = inconclusive; . = not tested or not shown; [ ] = another dose, or the depositor's remark. Unless noted, calls follow the shape of the dose curve; as a rule, active = well fitted curve in the direction sought with a large enough effect; inconclusive = small, poorly fitted or top-dose-only effect, or another doubt; inactive = no such curve, though single readings can be large; an effect the other way counts as inactive or inconclusive.

SMILES	Pol kappa inh-1	WRN helicase inh-1	Pol eta inh-1	Pol iota inh	POLB inh	PI5P4Ka inh	Pol iota confirm	Pol eta inh-2	ADP-Glo counter	others
COc1ccc(S(=O)(=O)N2CCOCC2)cc1NC(=O)c1cccc(-n2cccc2)c1	39.8µM*	?	2.51µM*	7.08µM*	.	-74.4*	?	.	0.0%
O=C(NCc1ccc(F)cc1)c1cc(-c2ccc(Cl)cc2)n[nH]1	-6.2%	.	-6.6%	-4.3%	23.2%	.	.	.	.
O=C(COC(=O)C1CC2C=CC1C2)NCc1ccco1 (stereo not given)	39.8µM*	?	8.91µM*	14.1µM*	15.8µM*	-74.1*	42.3*	47.8*	-0.6%
Cc1nc2c(C)c(C)c(C)c(C)c2nc1C	-2.7%	2.8%	-18.9%	58.2%	8.1%	4.0	.	.	.
NS(=O)(=O)c1ccc(CCNC(=O)c2ccc3nccnc3c2)cc1	31.6µM*	31.6µM*	3.16µM*	20µM*	.	-67.8*	16.8*	12*	0.9%	Pol kappa inh-2=4.23*;WRN helicase inh-2=17.1µM*;TO displacement=?;BLM helicase inh=7.64µM*
CCN(CC)C(=O)c1[nH]cnc1C(=O)Nc1ccc(OC)cc1	22.5%	-1.6%	-11.5%	1.6%	28.3%	0.1	.	.	-8.2%
Cc1c(Cl)cccc1NC(=O)N1CCC(CN2CCOCC2)CC1	-0.4%	.	-13.8%	?	36.6%	.	.	.	.
COc1ccc2c(c1)c(=O)oc1c(C)c(OCc3cc(C(=O)O)oc3C)ccc12	79.4µM*	50.1µM*	14.1µM*	35.5µM*	35.5µM*	-68.1*	?	?	1.3%
CCCc1nnc(NC(=S)Nc2ccccc2)s1	-0.6%	1.3%	-17.0%	119.9%	1.4%	4.0	.	.	.
CC(=O)Nc1nonc1-c1nnc(SCC(=O)Nc2cc(Cl)ccc2C)n1C	9.9%	.	-7.0%	-3.2%	4.8%	.	.	.	.
Cc1cc(NC(=O)CSc2cn(CCNC(=O)c3ccccc3)c3ccccc23)no1	11.2µM*	31.6µM*	?	?	19.3%	-76.2*	8.44*	10.7*	0.1%	PGK validate=1.16µM*;WRN helicase inh-2=12.1µM*;TO displacement=-14.3%;BLM helicase inh=3.41µM*
O=C1CS(=O)(=O)C2(C(=O)N(Cc3cccc(F)c3)c3ccccc32)N1c1ccccc1 (stereo not given)	-5.5%	.	-1.7%	-4.5%	-0.6%	.	.	.	.
COc1cccc(NC(=O)CN(C)C(=O)c2cc3c(s2)CCC3)c1	31.6µM*	?	3.55µM*	22.4µM*	.	-71.3*	33.6*	75.7*	-3.0%
Cc1c(CC(=O)O)c(=O)oc2c(C)c3occ(-c4ccc(Br)cc4)c3cc12	-6.1%	-15.8%[11.6 µM]	?	20.4%	22.4µM*	-50.7*	42.3*	75.7*	-7.3%
Cc1sc2c(c1C)c(=O)n(-c1cccc(C(F)(F)F)c1)c(=O)n2Cc1ccccc1C#N	4.7%	.	.	14.7%	2.6%	.	.	.	.
COCCN(C(=O)COC(=O)c1cc2c(s1)CCC2)c1c(N)n(Cc2ccccc2)c(=O)[nH]c1=O	4.47µM*	8.91µM*	0.708µM*	3.16µM*	.	-86.7*	1.89*	2.13*	-0.5%	PGK validate=0.819µM*;WRN helicase inh-2=2.15µM*;TO displacement=?;BLM helicase inh=0.429µM*
Oc1ccc(CNc2ccccc2F)c2cccnc12	2.5%	1.0%	-14.9%	4.0%	5.3%	?	.	.	-8.9%
Cc1ccc(-c2nc3c(c(=O)[nH]c(=O)n3Cc3ccccc3)n2C)o1	?	-12.9%[11.6 µM]	11.2µM*	11.2µM*	10µM*	-67.8*	?	75.7*	-8.9%
C#CCN1C(=O)S/C(=C\c2ccc(-c3ccc(C(=O)O)cc3C)o2)C1=O	17.8µM*	?	7.08µM*	8.91µM*	15.8µM*	-57.0*	15*	8.49*	1.5%
CCC(=O)N1c2ccccc2CC1C(=O)NCCCN1CCN(c2ccc(OC)cc2)CC1 (stereo not given)	-1.1%[60.1 µM]	.	-10.2%	30.9%	-15.6%	.	.	.	.	PGK validate=-0.9%
Cc1ccc(NC(=O)c2ccc(NC(=O)N3CCSc4nc(C)cc(C)c43)cc2)c(Cl)c1	-9.1%	.	2.2%	9.6%	6.8%	.	.	.	.
CCc1nc2sc3ccccc3c(=O)c2c(=O)n1Cc1ccco1	50.1µM*	56.2µM*	31.6µM*	15.8µM*	20µM*	-68.2*	?	.	-5.1%
Cc1cc2[nH]c3c4ccccc4nc(C)c3c2cc1C	79.4µM*	21.9%[11.6 µM]	-18.5%	14.1µM*	.	-51.8*	42.3*	.	5.9%
Cc1csc(NC(=O)CSc2nsc(SCC(=O)Nc3nc(C)cs3)c2C#N)n1	-19.1%	-9.5%	-3.7%	-1.0%	27.2%	.	.	.	.
CCc1nnc(NC(=O)CSc2sc3c(O)cc(=O)[nH]c3c2C#N)s1	8.91µM*	12.6µM*	3.55µM*	1.78µM*	0.562µM*	-84.4*	42.3*	30.1*	3.0%	Pol kappa inh-2=16.8*
Cc1c(Cl)cccc1NC(=O)c1cc(-c2cccs2)on1	-23.9%	.	-0.9%	18.5%	4.0%	.	.	.	.
CCN(C(=O)CSc1n[nH]c(-c2ccc(OC)cc2)n1)c1c(N)n(Cc2ccccc2)c(=O)[nH]c1=O	-26.1%	2.6%	-15.2%	-3.7%	.	4.2	.	.	.
